Assay results from PubChem BioAssay (NCATS).
Inconclusive results are not listed. Where a call stands in place of a potency, no number is given. Active and inactive are the calls of the source. Calls follow the shape of the dose curve; as a rule, active = well fitted inhibition curve with a large enough effect; inconclusive = small, poorly fitted or top-dose-only effect; inactive = flat fitted curve, though single readings scatter.

System: MCC-26
Test: qHTS assay to identify novel small-molecules to repurpose for Merkel cell carcinoma treatment (AID 1296009); also: nearly all actives have a fitted effect of over 60% in size
Conditions: MCC and control cell lines, CellTiter-Glo viability, 72 h; series mostly up to 46 µM
Text: MCC is a rare and aggressive neuroendocrine skin cancer with limited treatment options. Approximately 80% of MCCs have the Merkel cell polyomavirus (MCPyV) DNA integrated into the host genome (virus-positive: VP-MCC) and viral oncogenes drive oncogenesis. The remaining MCCs are virus-negative (VN-MCC) and are caused by UV mutagenesis. To identify novel treatments for VP-MCC and/or VN-MCC we screened three VP-MCC cell lines (WAGA, MKL-1, MKL-2), three VN-MCC cell lines (MCC-13, MCC-26, UISO), and four immortalized, non-transformed control cell lines (HaCaT, HEK293T, CRL7250, NIH-3T3) against ~2,400 compounds in the NCGC Pharmaceutical Collection (NPC) and ~1,900 compounds in the Mechanism Interrogation PlatE (MiPE). Using cell viability as a readout (CellTiter-Glo assay) we found both overlapping and distinct drugs that can be repurposed for the treatment of VP-MCC and VN-MCC.
A high-throughput screen was conducted in 1536-well white flat bottom plates (Corning) on a Kalypsys robotic system. Cell lines WAGA, MKL-1, MKL-2, MCC-13, MCC-26, UISO, HaCaT, HEK293T, CRL7250, and NIH-3T3 were screened against 2 small molecule annotated drug libraries NPC and MIPE in dose response (8 and 11 pt. respectively) measuring cell viability after 72 hours of incubation. […] A 1,536 pintool (Kalypsys) was used to transfer 23 nL of compound in DMSO to the 1,536-well assay plates. After 72 hr incubation at 37 degree celsius, 2.5 uL of CellTiter-Glo (Promega) was dispensed into each well using a BiorapTR. Plates were incubated at room temperature for 10 min, transferred to a ViewLux (PerkinElmer) and the luminescence was recorded using an exposure time of 2 seconds. Relative luminescence units (RLUs) were normalized to in-plate controls (no cells as a positive (cytotoxicity) control, DMSO as negative control) and the normalized data was processed using NCATS in-house software.
Potency is read from the fitted curve at half-maximal effect.

Structure (SMILES) | Potency
CCOC(=O)c1cccc(N)c1 | inactive
CC(=O)Oc1ccc(C(=C2CCCCC2)c2ccc(OC(C)=O)cc2)cc1 | inactive
O=c1ccc2ccccc2o1 | inactive
CC[N+](CC)(CCNC(=O)C(=O)NCC[N+](CC)(CC)Cc1ccccc1Cl)Cc1ccccc1Cl | inactive
Nc1nc2ncc(CNc3ccc(C(=O)N[C@@H](CCC(=O)O)C(=O)O)cc3)nc2c(=O)[nH]1 | inactive
CC1(C)O[C@@H]2C[C@H]3[C@@H]4C[C@H](F)C5=CC(=O)C=C[C@]5(C)[C@H]4[C@@H](O)C[C@]3(C)[C@]2(C(=O)CO)O1 | inactive
CC1=C(C(=O)O)N2C(=O)[C@@H](NC(=O)[C@H](N)c3ccc(O)cc3)[C@H]2SC1 | inactive
O=C(COc1ccc(Cl)cc1)N1CCN(Cc2ccc3c(c2)OCO3)CC1 | inactive
Cc1ccc(C(=O)C(C)CN2CCCCC2)cc1 (stereo not given) | inactive
O=C(N/N=C/c1ccccc1O)c1ccncc1 | 9.44 µM (active)
COc1cc(-c2ccc(=O)[nH]n2)ccc1OC(F)F | inactive
C[n+]1c2cc(N)ccc2cc2ccc(N)cc21 (tested in a mixture with another compound) | 15 µM (active)
CC(=O)Oc1ccc2c(c1)CC[C@@H]1[C@@H]2CC[C@]2(C)[C@@H](O)CC[C@@H]12 | inactive
CC(C)(Oc1ccc(Cl)cc1)C(=O)O | inactive
C[C@@H]1C[C@H]2[C@@H]3C[C@H](F)C4=CC(=O)C(Cl)=C[C@]4(C)[C@@]3(F)[C@@H](O)C[C@]2(C)[C@@]1(O)C(=O)CO | inactive
COc1ccc(C2C(=O)c3ccccc3C2=O)cc1 | inactive
C[C@H]1[C@H](NC(=O)/C(=N/OC(C)(C)C(=O)O)c2csc(N)n2)C(=O)N1S(=O)(=O)O (stereo in doubt) | inactive
CCCSS/C(CCO)=C(\C)N(C=O)Cc1cnc(C)nc1N | 26.6 µM (active)
COC(=O)CCc1ccc(OCC(O)CNC(C)C)cc1 (stereo not given) | inactive
C=CCc1ccc(O)c(OC)c1 | inactive

Structure (SMILES) | Potency
COc1ccc(OC)c(C(O)CNC(=O)CN)c1 (stereo not given) | inactive
CC(O)(P(=O)(O)O)P(=O)(O)O | inactive
NC(=O)c1cc[n+](CC2=C(C(=O)[O-])N3C(=O)[C@@H](NC(=O)Cc4cccs4)[C@H]3SC2)cc1 | inactive
CN(C)CC/C=C1/c2ccccc2COc2ccc(CC(=O)O)cc21 | inactive
C=C1C(=C/C=C2\CCC[C@]3(C)[C@@H]([C@H](C)/C=C/[C@@H](O)C4CC4)CC[C@@H]23)C[C@@H](O)C[C@@H]1O | inactive
OC(CCN1CCCCC1)(c1ccccc1)c1ccccc1 | inactive
O=C1[C@H]2CCCC[C@H]2C(=O)N1CCCCN1CCN(c2nsc3ccccc23)CC1 | inactive
Oc1cc(O)c2c(c1)O[C@H](c1ccc(O)c(O)c1)[C@H](O)C2 | inactive
COC1=CC(=O)C[C@@H](C)[C@]12Oc1c(Cl)c(OC)cc(OC)c1C2=O | inactive
CCOc1ccc(NC(=O)CC(C)O)cc1 (stereo not given) | inactive
CCN(CC)CCOC(=O)C(c1ccccc1)C1CCCCC1 (stereo not given) | inactive
CCOC(=O)n1ccn(C)c1=S | inactive
CC1(C)O[C@@H]2C[C@H]3[C@@H]4C[C@H](F)C5=CC(=O)CC[C@]5(C)[C@H]4[C@@H](O)C[C@]3(C)[C@]2(C(=O)CO)O1 | inactive
COc1cccc(CCc2ccccc2OCC(CN(C)C)OC(=O)CCC(=O)O)c1 (stereo not given) | inactive
C[C@]12CCC(=O)C=C1CC[C@H]1[C@@H]3CC[C@](O)(C(=O)CO)[C@@]3(C)C[C@H](O)[C@@]12F | inactive
C[C@]12CCC(=O)C=C1[C@@H]1C[C@@H]1[C@H]1[C@@H]3[C@@H]4C[C@@H]4[C@@]4(CCC(=O)O4)[C@@]3(C)CC[C@@H]12 | inactive
CC[C@@H](CO)NCCN[C@@H](CC)CO | inactive
CCCCN1CCCC1C(=O)Nc1c(C)cc(C)cc1C (stereo not given) | inactive
COc1ccc(CN2CCN(C(c3ccc(F)cc3)c3ccc(F)cc3)CC2)c(OC)c1OC | inactive
CC(C)=CCC1C(=O)N(c2ccccc2)N(c2ccccc2)C1=O | inactive
